Screening results (PubChem BioAssay)
ID4 binder: binders of human ID4 protein, primary screen, biochemical, small molecule microarray, single point; hit rate 1.2% among 31,000; Flag-ID4 binding, fluorescence F/B; calls only; DNA-binding protein inhibitor ID-4 (Homo sapiens), P47928; call rule not given here;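 further: a binder raises fluorescence above local background on the spot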
Target sequence (P47928 whole entry, looked up): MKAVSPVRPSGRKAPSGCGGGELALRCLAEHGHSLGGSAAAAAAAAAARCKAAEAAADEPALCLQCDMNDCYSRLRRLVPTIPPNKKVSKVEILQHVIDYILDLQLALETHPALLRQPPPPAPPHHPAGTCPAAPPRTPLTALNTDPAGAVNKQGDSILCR
p53 PUMA act: mutant p53 pathway re-activators, primary screen, cell-based, SW480, luciferase, single point, HTS; SW480 PUMA-promoter luciferase, p53 mutant reactivation; activation, % at 9.98 µM; hit rate 1.5% among 28,000; in the data active means activation above about 52%
Each line names hits and unclear results; the compound was inactive in the other large screens. An excerpt weighted towards active compounds, which were near 2.3% of everything screened.

CC1CCC/C=C/C2CC(O)CC2C(O)/C=C\C(=O)O1 (stereo not given)	none
COC1=CC(=O)OC(/C=C/c2ccccc2)C1 (stereo not given)	p53 PUMA act 89.6
CCOC(=O)[C@@H]1[C@@H]2NC(=O)N(C)[C@@]1(COCc1ccc(OC)cc1)Oc1ccccc12	none (no result: p53 PUMA act)
C=C1[C@@H](C)[C@H]2[C@H](Cc3ccccc3)NC(=O)[C@]23[C@H](OC(C)=O)C=C[C@](C)(O)C(=O)[C@@H](C)C/C=C/[C@H]3[C@@H]1O	none (no result: ID4 binder)
Cn1cc(C(=O)C(=O)N[C@H]2CN3CCC2CC3)c2ccccc21	none
O=C(N[C@H]1CN2CCC1CC2)c1ccc(Cl)cc1	ID4 binder active
